From PubChem BioAssay (NCI)
Compounds without any hit were thinned out: in the full panel of roughly 83,000, 20% have a hit.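 Testing used 96-well plates and a 48-hour single-concentration exposure. Example: -40 means 40% of the starting cells died.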 Values without a mark were called inactive. Active and inactive are the calls of the source. The calls were made as follows: active = growth percent below 10; inactive = the rest.

Tested on: RXF 393 renal
Experiment: NCI-60 one-dose screen, 48 h (100 = growth as untreated, 0 = no growth, -100 = all killed)
Settings: 10 µM unless noted

SMILES | growth
CCOC(=O)[C@@H](C)C[C@H](Cc1ccccc1)NC(=O)c1csc([C@@H](C[C@H](C(C)C)N(C)C(=O)[C@H](CCC(C)C)NC(=O)[C@H]2CCCCN2C)OC(C)=O)n1 | 12.6%
COC(=O)[C@H](C[C@H](Cc1ccccc1)NC(=O)c1csc([C@@H](C[C@H](C(C)C)N(C)C(=O)[C@@H](NC(=O)[C@H]2CCCCN2C)C(C)C)OC(C)=O)n1)NC(=O)OCc1ccccc1 | 20.4% [8.5 µM]
CC1(C)N=C(N)N=C(N)N1c1ccc(OCCCNC(=O)Nc2ccc(S(=O)(=O)F)cc2)c(Cl)c1 | 49.4%
O=C(CN1CCN(C(=O)c2ccco2)CC1)Nc1ccc(Cl)cc1C(=O)c1ccccc1Cl | -11.8% (active)
Cc1cc(N(CCCl)CCCl)ccc1C=Nc1ccccc1-c1ccccc1 | 45.5%
Cn1cc(-c2csc(-c3cn(CCN4CCOCC4)c4ccccc34)n2)c2cccnc21 | 93.7%
CCOC(=O)[C@@H](C)C[C@H](Cc1ccccc1)NC(=O)c1csc([C@@H](C[C@H](C(C)C)N(C)C(=O)[C@H](CC)NC(=O)[C@H]2CCCCN2C)OC(C)=O)n1 | 28.8%
ClC1=C(Cl)C(Cl)(C2(Cl)C(Cl)=C(Cl)C(Cl)=C2Cl)C(Cl)=C1Cl | -83.2% (active)
O=C([O][Hg][CH2]C1OCCOC1[CH2][Hg][O]C(=O)c1ccccc1)c1ccccc1 (stereo not given) | -90.1% (active)
COc1ccc([As]=[As]c2ccc(OC)c(NCS(=O)(=O)O)c2)cc1NCS(=O)(=O)O (stereo not given) | -17.9% (active)
[Cl][Hg][n]1c(-c2ccco2)nc2ccccc21 | 104%
CCC[CH2][Sn]([CH2]CCC)([CH2]CCC)[O]c1ccc(Cl)cc1Cl | -96.2% (active)
NC(CCl)CCl | 107%
CN1CCC(c2c[nH]c3ccccc23)C1 (stereo not given) | 128%
CCCCCCCCCCCCCCCCCC1OC[C@@H](COC(=O)O[C@@H](C(=O)O[C@H]2C[C@@]3(O)[C@@H](OC(=O)c4ccccc4)[C@@H]4[C@]5(OC(C)=O)CO[C@@H]5C[C@H](O)[C@@]4(C)C(=O)[C@H](OC(C)=O)C(=C2C)C3(C)C)[C@@H](NC(=O)c2ccccc2)c2ccccc2)O1 (stereo not given in full) | 63.1%
CC1=C([Te]c2ccc(O)cc2)C(=O)c2ccccc2C1=O | -0.398% (active)
O=C1NC(=O)C(=Cc2cn(CCCCCCn3c4ccccc4c(=O)c4ccccc43)c3ccccc23)C(=O)N1 | 127%
CC(C)OC(=O)[C@H](C)NP(=O)(Oc1ccccc1)C1CCCN(O)C1=O (stereo not given in full) | 57.2%
CCCCCCC(=O)NC1=C(N2CC2)C(=O)C(NC(=O)CCCCCC)=C(N2CC2)C1=O | 25.7%
COc1ccc(/C=C\c2cc(OC)c(OC)c(OC)c2)cc1NS(=O)(=O)c1ccc(Cl)cc1 | 65.8%
CC[C@H](C)[C@H](NC(=O)[C@H]1CCCCN1C)C(=O)N(C)[C@H](CC(=O)c1nc(C(=O)N[C@@H](Cc2ccccc2)C[C@H](C)C(=O)O)cs1)C(C)C | 87.1%
C[C@]12C[C@@H](CO)[C@H](O)C[C@@H]1CC[C@@H]1[C@@H]2CC[C@]2(C)[C@@H](O)CC[C@@H]12 | 113%
[Cl][Hg][c]1cc[c]([Hg][Cl])o1 | 62.1%
NC(=S)c1cn(C2OC(CO)C(O)C2O)c2ncnc(N)c12 (stereo not given) | -55.9% (active)
COC(=O)CC[C@H](Cc1ccccc1)NC(=O)c1csc([C@@H](C[C@H](C(C)C)N(C)C(=O)[C@@H](NC(=O)[C@H]2CCCCN2C)C(C)C)OC(C)=O)n1 | 69.6%
